Laboratory results as given in PubChem BioAssay (Tox21).
Where “and” joins values, the source holds several entries; their conditions need not be identical. Equal entries are not always repeated. Results filed as inconclusive are left out. Where a call stands in place of a potency, no number is given. Unmarked numbers belong to inactive results. Calls of active or inactive are those of the source. Unless noted, calls follow the shape of the dose curve; as a rule, active = well fitted curve in the direction sought with a large enough effect in the repeat runs; inconclusive = weak or mixed curves; inactive = no such curve, though single readings can be large; an effect the other way counts as inactive or inconclusive.

Key:
[1] = qHTS assay to identify small molecule agonists of the vitamin D receptor (VDR) signaling pathway - cell viability counter screen (AID 743224); also: nearly all actives have a fitted effect of over 50% in size; also: potency is read from the fitted curve at half-maximal effect; as to activity change, negative = cytotoxicity: series mostly up to about 63 µM
Method in brief: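 VDR-bla cells were preincubated 4 h at 37C/5% CO2, then exposed to compounds for 16 h. After the 2 h room-temperature bla FRET read, CellTiter-Glo was added to the same wells and luminescence read after 30 min.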

[2] = qHTS assay to identify small molecule antagonists of the vitamin D receptor (VDR) signaling pathway - cell viability counter screen (AID 743225); also: nearly all actives have a fitted effect of over 50% in size; also: potency is read from the fitted curve at half-maximal effect
Method in brief: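 Viability counter screen run in the same wells as the beta-lactamase reporter assay: HEK 293T VDR-UAS-bla cells, 16 h compound exposure at 37C with 3 nM (final) 1-alpha,25-dihydroxyvitamin D3. CellTiter-Glo luminescence, 30 min, room temperature.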

[3] = qHTS assay to identify small molecule agonists of the NFkB signaling pathway - cell viability counter screen (AID 1159515; calls by dose curve; also: series mostly up to about 61 µM; nearly all actives have a fitted effect of over 55% in size)
Method in brief: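 NFkB-bla ME-180 cells, 2,000/well, were plated overnight at 37 C, 5% CO2, then exposed to compounds in DMSO for 5 hr. After the bla FRET read, CellTiter-Glo was added to the same wells; luminescence was read after 30 min at room temperature.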

[4] = qHTS assay to identify small molecule agonists of the endoplasmic reticulum stress response signaling pathway (AID 1159516; active = well fitted activation curve with a large enough effect in the signal ratio in the repeat runs, not every such curve was filed as active; the % refers to the signal ratio; also: potency is read from the fitted curve at half-maximal effect)
Method in brief: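 CellSensor ESRE-bla HeLa cells, carrying a beta-lactamase reporter driven by the ER stress response element, were plated overnight and exposed to compounds for 5 hr at 37 C. Reporter activity was read as FRET substrate fluorescence after 2 hr at room temperature.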

[5] = qHTS assay to identify small molecule antagonists of the retinoid-related orphan receptor gamma (ROR-gamma) signaling pathway - cell viability counter screen (AID 1159520); also: nearly all actives have a fitted effect of over 50% in size; also: potency is read from the fitted curve at half-maximal effect
Method in brief: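 Cytotoxicity was read from cellular ATP (CellTiter-Glo luminescence) after 16 hr at 37 C with 1 uM doxycycline induction. The inducer was added 2 hr after compound transfer to Tet-on ROR gamma CHO cells.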

[6] = target: Nuclear receptor ROR-gamma (Homo sapiens) (UniProt P51449); assay: qHTS assay to identify small molecule antagonists of the retinoid-related orphan receptor gamma (ROR-gamma) signaling pathway (AID 1159521; also: nearly all actives have a fitted effect of over 50% in size; also: potency is read from the fitted curve at half-maximal effect)
Method in brief: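 Luminescence readout (ONE-Glo, 30 min RT) after 16 h doxycycline induction; loss of signal scored as antagonism. CHO cells with TET-inducible RORγ and RORE-LUC reporter; compounds added 2 h before 1 uM final doxycycline.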

[7] = qHTS assay to identify small molecule agonists of the AP-1 signaling pathway (AID 1159526; calls by dose curve)
[8] = target: Retinoic acid receptor RXR-alpha (Homo sapiens) (UniProt P19793); assay: qHTS assay to identify small molecule agonists of the RXR signaling pathway (AID 1159527; calls by dose curve; also: nearly all actives have a fitted effect of over 35% in size)
Sequence of Retinoic acid receptor RXR-alpha (Homo sapiens) (P19793 whole entry, looked up): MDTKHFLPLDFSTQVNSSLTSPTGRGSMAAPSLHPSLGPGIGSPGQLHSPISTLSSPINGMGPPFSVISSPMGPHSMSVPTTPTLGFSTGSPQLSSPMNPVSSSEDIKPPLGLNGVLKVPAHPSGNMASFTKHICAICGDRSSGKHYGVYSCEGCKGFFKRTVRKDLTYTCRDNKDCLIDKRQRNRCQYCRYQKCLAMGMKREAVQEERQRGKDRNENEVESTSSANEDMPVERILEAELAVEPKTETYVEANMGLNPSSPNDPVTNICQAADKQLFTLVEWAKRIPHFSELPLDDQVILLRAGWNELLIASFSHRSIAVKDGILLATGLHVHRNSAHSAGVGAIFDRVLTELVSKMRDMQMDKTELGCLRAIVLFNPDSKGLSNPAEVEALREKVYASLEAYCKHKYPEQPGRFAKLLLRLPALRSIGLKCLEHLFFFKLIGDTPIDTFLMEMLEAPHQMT
Method in brief: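 Agonist mode; 9-cis retinoic acid positive control. HEK 293T UAS-bla reporter cells, 2% charcoal-stripped FBS, 16 hr compound exposure at 37 C/5% CO2. LiveBLAzer B/G FRET substrate 2 hr RT; ex 405, em 460/530 nm.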

[9] = qHTS assay to identify small molecule agonists of the endoplasmic reticulum stress response signaling pathway - cell viability counter screen (AID 1159517; calls by dose curve)
Method in brief: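 Cells, HeLa ESRE-bla; density, 1,500/well; dosing, 5 hr at 37 C, 5% CO2; readout, CellTiter-Glo luminescence after 30 min RT.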

[10] = qHTS assay to identify small molecule agonists of the AP-1 signaling pathway - cell viability counter screen (AID 1159525; calls by dose curve; also: nearly all actives have a fitted effect of over 55% in size)
Method in brief: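 Luminescent ATP readout (Cell Titer Glo, 30 min RT), normalised to DMSO and tetra n-octyl ammonium bromide controls. Cells were ME-180 AP-1-bla in 0.5% dialyzed FBS Opti-MEM, with a 5 h, 37 °C compound exposure.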

## Nc1ccc(S(=O)(=O)Nc2ccccc2)cc1
[1]
  Potency: inactive
[2]
  Potency: inactive
[3]
  Potency: inactive
[4]
  Potency: inactive
[5]
  Potency: inactive
[6]
  Potency: inactive
[7]
  Potency: inactive
[8]
  Potency: inactive

## COC(=O)C1=C(C)NC(COC(N)=O)=C(C(=O)OC(C)C)C1c1cccc(Cl)c1Cl (stereo not drawn)
[1]
  Potency: inactive
[3]
  Potency: inactive
[4]
  Potency: 21.3 µM (active)
[9]
  Potency: inactive
[6]
  Potency: inactive
[10]
  Potency: inactive
[7]
  Potency: inactive
[8]
  Potency: inactive

## CCCn1cnc2c1c(=O)n(CCCCC(C)=O)c(=O)n2C
[1]
  Potency: inactive
[2]
  Potency: inactive
[3]
  Potency: inactive
[4]
  Potency: inactive
[5]
  Potency: inactive
[10]
  Potency: inactive
[7]
  Potency: inactive

## CCCCCCCCO[C@@H]1O[C@H](CO)[C@@H](O)[C@H](O)[C@H]1O
[1]
  Potency: inactive
[2]
  Potency: inactive
[3]
  Potency: inactive
[4]
  Potency: inactive
[5]
  Potency: inactive
[7]
  Potency: inactive
[8]
  Potency: inactive

## C=CC(=O)OCCOCCOCCOCCOC(=O)C=C
[3]
  Potency: inactive
[4]
  Potency: inactive
[6]
  Potency: 12.3 µM (active) and 8.56 µM (active)
[10]
  Potency: inactive

## CNCCCCOc1ccccc1Cc1ccccc1
[3]
  Potency: inactive
[4]
  Potency: inactive
[5]
  Potency: inactive
[10]
  Potency: inactive

## COCCCN1CCC(NC(=O)c2cc(Cl)c(N)c3c2OCC3)CC1
[1]
  Potency: inactive
[2]
  Potency: inactive
[3]
  Potency: inactive
[4]
  Potency: inactive
[5]
  Potency: inactive
[10]
  Potency: inactive
[7]
  Potency: inactive

## CC[N+]1(CC)CCC(=C(c2ccccc2)c2ccccc2)C1C (stereo not drawn)
[3]
  Potency: inactive
[4]
  Potency: inactive
[5]
  Potency: inactive
[7]
  Potency: inactive
[8]
  Potency: inactive

## CCOC(=O)c1cccnc1
[1]
  Potency: inactive
[2]
  Potency: inactive
[3]
  Potency: inactive
[4]
  Potency: inactive
[5]
  Potency: inactive
[10]
  Potency: inactive
[7]
  Potency: inactive
[8]
  Potency: inactive

## CCN(CC)c1ccc(C(=C2C=CC(=[N+](CC)CC)C=C2)c2cc(S(=O)(=O)O)ccc2S(=O)(=O)[O-])cc1
[1]
  Potency: inactive
[2]
  Potency: inactive
[3]
  Potency: inactive
[4]
  Potency: inactive
[5]
  Potency: 13.3 µM (active)
[7]
  Potency: inactive
[8]
  Potency: inactive

## COC(C)OC
[2]
  Potency: inactive
[3]
  Potency: inactive
[4]
  Potency: inactive
[5]
  Potency: inactive
[10]
  Potency: inactive
[7]
  Potency: inactive

## C/C=C/C(=O)CC
[1]
  activity change, negative = cytotoxicity: 7.61% [at 13.2 µM]
[2]
  viability change, negative = cytotoxic: 1.57% [at 15.1 µM]
[3]
  activity, negative = cytotoxic: 18.8% [at 15.1 µM]
[4]
  activation: 0.579% [at 15.1 µM]
[5]
  activity, negative = cytotoxicity: 4.4% [at 19 µM]
[10]
  viability change, negative = cytotoxic: -12.1% [at 15.8 µM]

## NCCCN1CCOCC1
[1]
  Potency: inactive
[2]
  Potency: inactive
[3]
  Potency: inactive
[4]
  Potency: inactive
[5]
  Potency: inactive
[10]
  Potency: inactive
[7]
  Potency: inactive

## CCCCc1nc2cccnc2n1Cc1ccc(-c2ccccc2-c2nnn[nH]2)cc1
[1]
  Potency: inactive
[2]
  Potency: inactive
[3]
  Potency: inactive
[4]
  Potency: inactive
[5]
  Potency: inactive
[10]
  Potency: inactive
[7]
  Potency: inactive

## COC(C)(C)CCO
[1]
  Potency: inactive
[2]
  Potency: inactive
[3]
  Potency: inactive
[4]
  Potency: inactive
[5]
  Potency: inactive
[10]
  Potency: inactive
[7]
  Potency: inactive
[8]
  Potency: inactive

## CC(C)=CCC/C(C)=C/CC/C(C)=C/CO
[1]
  Potency: 49 µM (active)
[2]
  Potency: inactive
[3]
  Potency: inactive
[4]
  Potency: inactive
[5]
  Potency: inactive
[6]
  Potency: inactive

## Cc1cccc(C)c1OCC(=O)N[C@@H](Cc1ccccc1)[C@@H](O)C[C@H](Cc1ccccc1)NC(=O)[C@H](C(C)C)N1CCCNC1=O
[1]
  Potency: inactive
[2]
  Potency: inactive
[4]
  Potency: inactive
[9]
  Potency: inactive
[5]
  Potency: inactive
[6]
  Potency: 29.8 µM (active)
[7]
  Potency: inactive

## Cc1cc(C(=O)O)ccc1[N+](=O)[O-]
[1]
  Potency: inactive
[2]
  Potency: inactive
[3]
  Potency: inactive
[4]
  Potency: inactive
[5]
  Potency: inactive
[10]
  Potency: inactive
[7]
  Potency: inactive

## CC(CSC(=O)c1ccccc1)C(=O)N1C[C@@H](Sc2ccccc2)C[C@H]1C(=O)O (stereo partly drawn)
[1]
  Potency: inactive
[2]
  Potency: inactive
[3]
  Potency: inactive
[4]
  Potency: inactive
[5]
  activity, negative = cytotoxicity: 3.47% [at 19 µM]
[10]
  viability change, negative = cytotoxic: -2.27% [at 15.8 µM]
[7]
  activation: 17.2% [at 15.8 µM]
[8]
  activation: -12.9% [at 15.8 µM]

## CCCCC(=O)OCC(=O)[C@H]1[C@H](C)C[C@H]2[C@@H]3C[C@H](F)C4=CC(=O)C=C[C@]4(C)[C@@]3(F)[C@@H](O)C[C@@]21C
[1]
  Potency: inactive
[2]
  Potency: inactive
[3]
  Potency: inactive
[4]
  Potency: inactive
[5]
  Potency: inactive
[10]
  Potency: inactive
[7]
  Potency: inactive

## NC(=O)C(c1ccccc1)(c1ccccc1)[C@@H]1CCN(CCc2ccc3c(c2)CCO3)C1
[2]
  Potency: inactive
[3]
  Potency: inactive
[4]
  Potency: inactive
[5]
  Potency: inactive
[7]
  Potency: inactive

## O=CC1CC=CCC1 (stereo not drawn)
[1]
  Potency: inactive
[2]
  Potency: inactive
[3]
  Potency: inactive
[4]
  Potency: inactive
[5]
  Potency: inactive
[10]
  Potency: inactive
[7]
  Potency: inactive

## CCCCC/C=C\C/C=C\CCCCCCCC(=O)NC(C)c1ccccc1 (stereo not drawn)
[1]
  Potency: inactive
[2]
  Potency: inactive
[4]
  Potency: inactive
[9]
  Potency: inactive
[5]
  Potency: inactive
[6]
  Potency: inactive
[7]
  Potency: inactive

## c1ccc(C(O[C@H]2CCCN(CCc3ccc4c(c3)OCO4)C2)c2ccccc2)cc1
[1]
  Potency: inactive
[2]
  Potency: inactive
[3]
  Potency: inactive
[4]
  Potency: inactive
[5]
  Potency: inactive
[10]
  Potency: inactive

## Cc1cccc(C)c1NC(=O)CN(CC(=O)O)CC(=O)O
[1]
  Potency: inactive
[2]
  Potency: inactive
[3]
  Potency: inactive
[4]
  Potency: inactive
[5]
  Potency: inactive
[10]
  Potency: inactive
[7]
  Potency: inactive

## CCN(CC)CCNc1ccc(CNC=O)c2sc3ccc(OC)cc3c(=O)c12
[1]
  Potency: 54.9 µM (active)
[2]
  Potency: 43.6 µM (active)
[3]
  Potency: inactive
[4]
  Potency: inactive
[5]
  Potency: 54.5 µM (active)
[10]
  Potency: inactive
[7]
  Potency: inactive

## C[N+]1(CC2COC(c3ccccc3)(C3CCCCC3)O2)CCCCC1 (stereo not drawn)
[1]
  Potency: inactive
[2]
  Potency: inactive
[3]
  Potency: inactive
[4]
  Potency: inactive
[5]
  Potency: inactive
[7]
  Potency: inactive
[8]
  Potency: inactive

## C=CC(=O)OCCOc1ccccc1
[1]
  Potency: inactive
[2]
  Potency: inactive
[3]
  Potency: inactive
[4]
  Potency: inactive
[5]
  Potency: inactive
[10]
  Potency: inactive

## c1ccc(CNCCNCc2ccccc2)cc1
[1]
  Potency: inactive
[2]
  Potency: inactive
[4]
  Potency: inactive
[9]
  Potency: inactive
[5]
  Potency: inactive
[6]
  Potency: inactive
[7]
  Potency: inactive
